Assay outcomes as filed in PubChem BioAssay.
AHR activator: AHR activators, primary screen, cell-based, luminescence, luciferase reporter, human; 320,000 compounds, 2.5% hits; Aryl hydrocarbon receptor (Homo sapiens), P35869; AID 2796, 2010; AHR-responsive luciferase reporter cells; activation, % at 5 µM; in the data active = activation above about 47%;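 note: 0% = vehicle wells and 100% = reference agonist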
hcDAF12 agonist: H. contortus DAF-12 nuclear receptor activators, primary screen, cell-based, luminescence, HEK293, lit1-tk-luc reporter. HEK293 hcDAF-12 lit1-tk-luc reporter; 0% DMSO, 100% Δ7-dafachronic acid. activation, % at 6.8 µM. 370,000 compounds, 1.4% hits. AID 652067, 2013;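 active = activation above the mean of all tested compounds plus 3 SD, cut at about 5.5% in these data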;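 note: 100% = response to 3 µM Δ7-dafachronic acid high control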
DAX1 inh-1: DAX1 (NR0B1) inhibitors, primary screen, cell-based, HEK293, Gal4-DAX1, luciferase luminescence | Nuclear receptor subfamily 0 group B member 1 (Homo sapiens), P51843 | HEK293 Gal4-DAX1 luciferase reporter | 340,000 compounds, 0.99% hits | inhibition, % at 6.75 µM;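 active = inhibition above the mean over all tested compounds plus 3 SD, cut at about 4.2% in these data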;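 note: 0% = DAX1-transfected cells with DMSO and 100% = empty-vector control cells with DMSO; inhibition shows as a rise in luminescence from relieved DAX1 repression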
Target sequence (P51843 207-470 limits assumed): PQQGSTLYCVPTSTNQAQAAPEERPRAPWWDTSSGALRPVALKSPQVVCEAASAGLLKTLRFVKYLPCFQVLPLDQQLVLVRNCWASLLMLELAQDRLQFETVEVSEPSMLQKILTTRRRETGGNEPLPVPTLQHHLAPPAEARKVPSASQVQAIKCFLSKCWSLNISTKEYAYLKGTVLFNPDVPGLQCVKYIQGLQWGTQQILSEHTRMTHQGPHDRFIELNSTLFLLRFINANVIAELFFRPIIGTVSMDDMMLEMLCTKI
hgDAF-12 ag: H. glycines DAF-12 receptor agonists, primary screen, cell-based, luminescence, HEK293, GAL4 fusion, UAS-luciferase. activation, % at 6.8 µM. 370,000 compounds, 1.8% hits. AID 687014, 2013. Nuclear hormone receptor DAF-12 (Heterodera glycines), GAL4 fusion. HEK293 GAL4-hgDAF12 UAS-luciferase reporter, agonist luminescence; normalized to butyrate control;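 active = activation above a cutoff set at the mean of all screened compounds plus 3 SD, cut at about 10% in these data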;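 note: 0% = DMSO wells and 100% = sodium butyrate wells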
ssDAF-12 act: S. stercoralis DAF-12 nuclear receptor activators, primary screen, cell-based, luminescence, HEK293, GRIP1 co-expression, lit1-tk-luc. Nuclear hormone receptor DAF-12 (Strongyloides stercoralis). HEK293 ssDAF-12/GRIP1 lit1-tk-luc reporter; % of 3 µM dafachronic acid response. activation, % at 6.8 µM. 370,000 compounds, 1% hits. AID 652126, 2013;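 active = activation above the mean over all tested compounds plus 3 SD, cut at about 0.9% in these data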;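 note: 0% = DMSO-only wells and 100% = 3 µM delta7-dafachronic acid wells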
DAX1 inh-2: DAX1 (NR0B1) inhibitors on StAR promoter, primary screen, cell-based, luminescence, SF-1 (NR5A1), full-length DAX-1; HEK293T StAR-luciferase reporter, SF-1/DAX-1 repression relief; inhibition, % at 6.8 µM; 370,000 compounds, 1.1% hits; AID 652010, 2013;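 active = inhibition above the mean over all tested compounds plus 3 SD, cut at about 3.6% in these data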;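 note: 0% = DAX-1 cells with DMSO and 100% = cells lacking DAX-1 with DMSO; higher inhibition means more luminescence from relief of DAX-1 repression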
The depositor's hits bear a star. Most compounds without a hit are left out; they make up all but 5.7% or so of the library.

What do the screens show for `NS(=O)(=O)c1ccc(Nc2nc(-c3ccc(O)cc3O)cs2)cc1`?
AHR activator: 7; hcDAF12 agonist: -2; DAX1 inh-1: 0; hgDAF-12 ag: -1; ssDAF-12 act: -1; DAX1 inh-2: 0

Results for Cc1c(-c2nc(-c3ccc(C(C)(C)C)cc3)no2)n(C)oc1=O ?
AHR activator: -2; hcDAF12 agonist: 5.7*; DAX1 inh-1: -1; hgDAF-12 ag: 12*; ssDAF-12 act: 2.1*; DAX1 inh-2: 3

Results for COc1ccc(/C=N/Nc2cc(C)nc3ccc(Br)cc23)cc1 ?
AHR activator: 71*; hcDAF12 agonist: 1; DAX1 inh-1: 1; hgDAF-12 ag: 4; ssDAF-12 act: -1; DAX1 inh-2: 0

What do the screens show for `O=S1(=O)CC2c3ccc(F)cc3CN2CN1C1CCCC1` (centres undefined)?
hcDAF12 agonist: 1; hgDAF-12 ag: -1; ssDAF-12 act: 1.0*; DAX1 inh-2: 0

Results for O=C(c1cc(COc2cccc(C(F)(F)F)c2)on1)N1CCCC1 ?
hcDAF12 agonist: -1; DAX1 inh-1: 1; hgDAF-12 ag: 3; ssDAF-12 act: -1; DAX1 inh-2: 0

What do the screens show for `O=C(c1cc(-c2ccccc2O)on1)N1CCOCC1`?
AHR activator: -12; hcDAF12 agonist: 0; DAX1 inh-1: 3; hgDAF-12 ag: 9; ssDAF-12 act: -1; DAX1 inh-2: 1

What do the screens show for `O=C(COC(=O)CCCC1=NS(=O)(=O)c2ccccc2N1)Nc1ccc(Br)cc1`?
AHR activator: 1; hcDAF12 agonist: -2; DAX1 inh-1: -1; hgDAF-12 ag: -2; ssDAF-12 act: -1; DAX1 inh-2: 4.1*

What do the screens show for `CC(=O)C(Sc1nn(C)c(=S)s1)C(=O)Nc1ccccc1` (centres undefined)?
AHR activator: 3; hcDAF12 agonist: 2; DAX1 inh-1: 1; hgDAF-12 ag: 6; ssDAF-12 act: 1.0*; DAX1 inh-2: 2

Results for CC(=O)NCCC(=O)Nc1nc2c(ccc3ccccc32)s1 ?
AHR activator: 13; hcDAF12 agonist: 1; DAX1 inh-1: 1; hgDAF-12 ag: 1; ssDAF-12 act: -1; DAX1 inh-2: 0

How did Cc1cc(C)nc(Nc2ccc(O)cc2)n1 do in these assays?
AHR activator: 0; hcDAF12 agonist: -1; DAX1 inh-1: 0; hgDAF-12 ag: -1; ssDAF-12 act: -1; DAX1 inh-2: 0

How did COc1ccc(OCC(=O)N/N=C(\C)c2ccc(-n3ccnc3)cc2)cc1 do in these assays?
AHR activator: 55*; hcDAF12 agonist: -3; DAX1 inh-1: 0; hgDAF-12 ag: -1; ssDAF-12 act: -1; DAX1 inh-2: 0

What do the screens show for `O=C(NC1CC1)C1CCN(C2CCN(C(=O)/C=C/c3ccc(F)cc3)CC2)CC1`?
AHR activator: 3; hcDAF12 agonist: 0; DAX1 inh-1: 0; hgDAF-12 ag: -1; ssDAF-12 act: -1; DAX1 inh-2: 0

How did COc1ccc(-c2sc3ccccc3c2-c2ccc(O)cc2)cc1 do in these assays?
AHR activator: 25; hcDAF12 agonist: -1; DAX1 inh-1: -1; hgDAF-12 ag: 0; ssDAF-12 act: -2; DAX1 inh-2: -1

Results for CCOC(=O)c1[nH]c2cc3c(cc2c1NC(=O)CN1CCCC1)OCO3 ?
AHR activator: 58*; hcDAF12 agonist: 3; DAX1 inh-1: 1; hgDAF-12 ag: 5; ssDAF-12 act: 0; DAX1 inh-2: 1

What do the screens show for `c1csc(-c2nc(N3CCCCC3)no2)c1`?
AHR activator: 11; hcDAF12 agonist: 3; DAX1 inh-1: 5.0*; hgDAF-12 ag: 6; ssDAF-12 act: 0; DAX1 inh-2: 1

How did O=C(N[C@H](C(=O)N1CCC[C@H]1C(=O)NCCc1ccccc1Cl)c1ccccc1)c1ccco1 do in these assays?
hcDAF12 agonist: -1; hgDAF-12 ag: -1; ssDAF-12 act: -1; DAX1 inh-2: 0

Results for CN1CCCCC(NC(=O)c2ccc(F)cc2)C1=O (centres undefined) ?
hcDAF12 agonist: 0; hgDAF-12 ag: -1; ssDAF-12 act: -2; DAX1 inh-2: 0

How did O=C(COC(=O)COc1ccc(Cl)cc1Cl)NC1CCCC1 do in these assays?
hcDAF12 agonist: 2; DAX1 inh-1: 1; hgDAF-12 ag: -2; ssDAF-12 act: -1; DAX1 inh-2: -1

What do the screens show for `CCN(CC)CCNc1ncnc2c1sc1nc(N3CCOCC3)c3c(c12)CC(C)(C)SC3`?
AHR activator: -4; hcDAF12 agonist: -2; DAX1 inh-1: 0; hgDAF-12 ag: -1; ssDAF-12 act: 1.1*; DAX1 inh-2: 0

Results for O=C(N/N=C/c1ccccc1C(F)(F)F)c1ccc(O)cc1 ?
AHR activator: 4; hcDAF12 agonist: 1; DAX1 inh-1: 5.0*; hgDAF-12 ag: 7; ssDAF-12 act: 0; DAX1 inh-2: 2

Results for CCc1c(C)sc(NC(=S)Nc2nc(C)cc(C)n2)c1C(=O)OC ?
AHR activator: 12; hcDAF12 agonist: 0; DAX1 inh-1: 0; hgDAF-12 ag: -1; ssDAF-12 act: -1; DAX1 inh-2: 0

How did CC(NC(=O)Nc1ccc2c(c1)OCO2)C1CCCO1 (centres undefined) do in these assays?
AHR activator: 66*; hcDAF12 agonist: 3; DAX1 inh-1: 1; hgDAF-12 ag: 4; ssDAF-12 act: 0; DAX1 inh-2: 2

How did CC1=[N+](CC(=O)c2ccccc2)CCn2cccc21 do in these assays?
AHR activator: 47*; hcDAF12 agonist: 4; hgDAF-12 ag: 9; ssDAF-12 act: 1.0*; DAX1 inh-2: 2

How did OC(c1ccc(F)cc1)c1ncc(-c2ccc3ccccc3c2)[nH]1 (centres undefined) do in these assays?
hcDAF12 agonist: 3; hgDAF-12 ag: 11*; ssDAF-12 act: -1; DAX1 inh-2: 1

How did Cc1c(CN2CCCC(CO)(Cc3cccc(Cl)c3)C2)cnn1C (centres undefined) do in these assays?
AHR activator: 0; hcDAF12 agonist: -2; DAX1 inh-1: -1; hgDAF-12 ag: 5; ssDAF-12 act: -2; DAX1 inh-2: 1

What do the screens show for `COc1ccc(O)c(C(=O)CC(=O)c2ccc(F)cc2)c1`?
AHR activator: -5; hcDAF12 agonist: 8.1*; DAX1 inh-1: -4; hgDAF-12 ag: 15*; ssDAF-12 act: 1.0*; DAX1 inh-2: 1

What do the screens show for `O=C1CCCN1CC(O)CS(=O)(=O)Cc1ccc(Cl)c(Cl)c1` (centres undefined)?
AHR activator: 5; hcDAF12 agonist: -2; DAX1 inh-1: 0; hgDAF-12 ag: 0; ssDAF-12 act: -1; DAX1 inh-2: 0
